Experimental data taken from PubChem BioAssay AID1159580 (chemical genetic matrix, 2015).
Values joined by “and” are separate entries in the source; they are usually repeats but may differ in a detail not shown here. Identical values can stand only once. About 2,000 (36%) of roughly 5,500 compounds were called active. Not shown: some 18% with an inconclusive outcome. The list shows a part of the results. A number with no mark means an inactive call. Rule as the data show it: active = normalized growth mostly below about 0.91 (no sharp cut-off); inconclusive = no clear call, values can overlap the other calls; inactive = mostly above about 0.92.

Assay: chemical genetic growth profiling, strain panel (AID 1159580);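 also: tested at 20 µM; growth read once vehicle control cultures reached saturation at 30 °C; 1 = growth at the plate median or of vehicle wells; lower values mean less growth of the strain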
Conditions: S. cerevisiae deletion strains, growth OD

Question: Which normalized growth (locus YAL013W, strain DEP1, active compounds read low) does the source give for COc1cc(C(=O)N2CCOCC2)cc(OC)c1OC here?
Answer: Its normalized growth is 1.01.

Question: What about the normalized growth (locus YAL021C, strain ccr4, active compounds read low) of the same compound?
Answer: Its normalized growth is 1.01.

Question: What about the normalized growth (locus YAL026C, strain drs2, active compounds read low) of the same compound?
Answer: The normalized growth was 0.974.

Question: And the normalized growth (locus YAL030W, strain snc1, active compounds read low)?
Answer: Its normalized growth is 0.984.

Question: And the normalized growth (locus YBL061C, strain skt5, active compounds read low)?
Answer: Its normalized growth is 0.967.

Question: And the normalized growth (locus YBR009C, strain hhf1, active compounds read low)?
Answer: The normalized growth was 1.01.

Question: What about the normalized growth (locus YBR021W, strain FUR4, active compounds read low) of the same compound?
Answer: The normalized growth was 0.997.

Question: And the normalized growth (locus YBR023C, strain chs3, active compounds read low)?
Answer: The normalized growth was 0.971.

Question: And the normalized growth (locus YBR171W, strain sec66, active compounds read low)?
Answer: The normalized growth was 0.972.

Question: What about the normalized growth (locus YBR229C, strain ROT2, active compounds read low) of the same compound?
Answer: Its normalized growth is 1.01.

Question: And the normalized growth (locus YBR231C, strain swc5, active compounds read low)?
Answer: Its normalized growth is 0.983.

Question: What about the normalized growth (locus YBR279W, strain paf1, active compounds read low) of the same compound?
Answer: The normalized growth was 0.983.

Question: And the normalized growth (locus YCL011C, strain gbp2, active compounds read low)?
Answer: Its normalized growth is 0.993.

Question: What about the normalized growth (locus YCL016C, strain dcc1, active compounds read low) of the same compound?
Answer: Its normalized growth is 1.

Question: What about the normalized growth (locus YCL029C, strain bik1, active compounds read low) of the same compound?
Answer: The normalized growth was 0.726 (active).

Question: And the normalized growth (locus YCL061C, strain MRC1, active compounds read low)?
Answer: The normalized growth was 0.978.

Question: And the normalized growth (locus YCL069W, strain vba3, active compounds read low)?
Answer: The normalized growth was 0.972.

Question: What about the normalized growth (locus YCR088W, strain abp1, active compounds read low) of the same compound?
Answer: Its normalized growth is 0.978.

Question: What about the normalized growth (locus YDL005C, strain med2, active compounds read low) of the same compound?
Answer: Its normalized growth is 0.969.

Question: And the normalized growth (locus YDL035C, strain GPR1, active compounds read low)?
Answer: The normalized growth was 1.02.

Question: What about the normalized growth (locus YDL040C, strain nat1, active compounds read low) of the same compound?
Answer: The normalized growth was 0.974.

Question: What about the normalized growth (locus YDL074C, strain BRE1, active compounds read low) of the same compound?
Answer: Its normalized growth is 1.01.

Question: And the normalized growth (locus YDL101C, strain DUN1, active compounds read low)?
Answer: The normalized growth was 1.02.

Question: What about the normalized growth (locus YDL134C, strain PPH21, active compounds read low) of the same compound?
Answer: The normalized growth was 1.01.

Question: What about the normalized growth (locus YDL185W, strain tfp1, active compounds read low) of the same compound?
Answer: Its normalized growth is 1.01.

Question: What about the normalized growth (locus YDL192W, strain arf1, active compounds read low) of the same compound?
Answer: The normalized growth was 0.101 (active).

Question: What about the normalized growth (locus YDR001C, strain nth1, active compounds read low) of the same compound?
Answer: The normalized growth was 0.98.

Question: And the normalized growth (locus YDR069C, strain doa4, active compounds read low)?
Answer: The normalized growth was 0.992.

Question: And the normalized growth (locus YDR101C, strain arx1, active compounds read low)?
Answer: Its normalized growth is 0.494 (active).

Question: And the normalized growth (locus YDR137W, strain rgp1, active compounds read low)?
Answer: The normalized growth was 0.989.

Question: And the normalized growth (locus YDR150W, strain NUM1, active compounds read low)?
Answer: Its normalized growth is 1.02.

Question: What about the normalized growth (locus YDR159W, strain sac3, active compounds read low) of the same compound?
Answer: Its normalized growth is 0.961.

Question: And the normalized growth (locus YDR162C, strain NBP2, active compounds read low)?
Answer: Its normalized growth is 1.

Question: What about the normalized growth (locus YDR195W, strain ref2) of the same compound?
Answer: Its normalized growth is 0.937.

Question: What about the normalized growth (locus YDR297W, strain sur2, active compounds read low) of the same compound?
Answer: Its normalized growth is 0.999.

Question: And the normalized growth (locus YDR318W, strain mcm21, active compounds read low)?
Answer: Its normalized growth is 0.0684 (active).

Question: And the normalized growth (locus YDR334W, strain swr1, active compounds read low)?
Answer: The normalized growth was 0.966.

Question: And the normalized growth (locus YDR335W, strain msn5, active compounds read low)?
Answer: Its normalized growth is 0.979.

Question: And the normalized growth (locus YDR388W, active compounds read low)?
Answer: The normalized growth was 0.0657 (active).

Question: And the normalized growth (locus YDR392W, strain spt3, active compounds read low)?
Answer: Its normalized growth is 1.02.

Question: What about the normalized growth (locus YDR502C, strain sam2, active compounds read low) of the same compound?
Answer: The normalized growth was 0.111 (active).

Question: What about the normalized growth (locus YEL003W, strain gim4, active compounds read low) of the same compound?
Answer: Its normalized growth is 0.985.

Question: What about the normalized growth (locus YEL037C, strain rad23, active compounds read low) of the same compound?
Answer: Its normalized growth is 0.988.

Question: And the normalized growth (locus YEL061C, strain CIN8 (second series), active compounds read low)?
Answer: Its normalized growth is 0.964.

Question: What about the normalized growth (locus YEL061C, strain CIN8, active compounds read low) of the same compound?
Answer: The normalized growth was 1.

Question: And the normalized growth (locus YER015W, strain faa2, active compounds read low)?
Answer: Its normalized growth is 0.989.

Question: And the normalized growth (locus YER016W, strain bim1, active compounds read low)?
Answer: The normalized growth was 0.987.

Question: And the normalized growth (locus YER110C, active compounds read low)?
Answer: The normalized growth was 0.264 (active).

Question: What about the normalized growth (locus YER111C, strain swi4, active compounds read low) of the same compound?
Answer: The normalized growth was 0.945.

Question: And the normalized growth (locus YER155C, strain BEM2 (second series), active compounds read low)?
Answer: The normalized growth was 0.994.

Question: And the normalized growth (locus YER155C, strain BEM2, active compounds read low)?
Answer: Its normalized growth is 1.01.

Question: And the normalized growth (locus YER167W, strain BCK2, active compounds read low)?
Answer: The normalized growth was 1.02.

Question: And the normalized growth (locus YFR010W, strain ubp6, active compounds read low)?
Answer: Its normalized growth is 0.962.

Question: And the normalized growth (locus YGL078C, strain dbp3, active compounds read low)?
Answer: The normalized growth was 0.138 (active).

Question: What about the normalized growth (locus YGL086W, strain mad1, active compounds read low) of the same compound?
Answer: The normalized growth was 0.0586 (active).

Question: What about the normalized growth (locus YGL167C, strain pmr1, active compounds read low) of the same compound?
Answer: Its normalized growth is 0.971.

Question: What about the normalized growth (locus YGL173C, strain kem1, active compounds read low) of the same compound?
Answer: Its normalized growth is 0.985.

Question: And the normalized growth (locus YGL227W, strain vid30, active compounds read low)?
Answer: Its normalized growth is 0.978.

Question: And the normalized growth (locus YGL240W, strain doc1, active compounds read low)?
Answer: The normalized growth was 0.991.

Question: And the normalized growth (locus YGL248W, strain PDE1, active compounds read low)?
Answer: Its normalized growth is 1.01.

Question: What about the normalized growth (locus YGL253W, strain hxk2, active compounds read low) of the same compound?
Answer: Its normalized growth is 0.97.

Question: And the normalized growth (locus YGR078C, strain PAC10, active compounds read low)?
Answer: Its normalized growth is 1.

Question: And the normalized growth (locus YGR135W, strain pre9, active compounds read low)?
Answer: The normalized growth was 0.0725 (active).

Question: And the normalized growth (locus YGR229C, strain SMI1, active compounds read low)?
Answer: Its normalized growth is 1.01.

Question: What about the normalized growth (locus YGR252W, strain gcn5, active compounds read low) of the same compound?
Answer: The normalized growth was 0.211 (active).

Question: And the normalized growth (locus YHR013C, strain ard1, active compounds read low)?
Answer: Its normalized growth is 0.997.

Question: And the normalized growth (locus YHR027C, strain rpn1, active compounds read low)?
Answer: Its normalized growth is 0.995.

Question: And the normalized growth (locus YHR030C, strain SLT2, active compounds read low)?
Answer: The normalized growth was 1.01.

Question: And the normalized growth (locus YHR079C, strain IRE1 (second series), active compounds read low)?
Answer: Its normalized growth is 0.578 (active).

Question: What about the normalized growth (locus YHR079C, strain IRE1, active compounds read low) of the same compound?
Answer: The normalized growth was 1.04.

Question: What about the normalized growth (locus YHR094C, strain hxt1, active compounds read low) of the same compound?
Answer: The normalized growth was 0.127 (active).

Question: What about the normalized growth (locus YHR129C, strain ARP1, active compounds read low) of the same compound?
Answer: Its normalized growth is 0.998.

Question: And the normalized growth (locus YHR142W, strain chs7, active compounds read low)?
Answer: The normalized growth was 0.982.

Question: And the normalized growth (locus YHR200W, strain rpn10, active compounds read low)?
Answer: Its normalized growth is 0.122 (active).

Question: And the normalized growth (locus YIL066C, strain RNR3, active compounds read low)?
Answer: Its normalized growth is 1.02.

Question: And the normalized growth (locus YIL073C, strain SPO22, active compounds read low)?
Answer: Its normalized growth is 1.09.

Question: What about the normalized growth (locus YIL125W, strain kgd1, active compounds read low) of the same compound?
Answer: The normalized growth was 0.198 (active).

Question: What about the normalized growth (locus YIR030C, strain dcg1, active compounds read low) of the same compound?
Answer: Its normalized growth is 0.292 (active).

Question: And the normalized growth (locus YJL092W, strain hpr5, active compounds read low)?
Answer: The normalized growth was 0.972.

Question: What about the normalized growth (locus YJL095W, strain BCK1 (second series), active compounds read low) of the same compound?
Answer: The normalized growth was 0.979.

Question: And the normalized growth (locus YJL095W, strain BCK1, active compounds read low)?
Answer: Its normalized growth is 0.991 and 0.987.

Question: And the normalized growth (locus YJL115W, strain asf1, active compounds read low)?
Answer: The normalized growth was 0.987.

Question: What about the normalized growth (locus YJL129C, strain trk1, active compounds read low) of the same compound?
Answer: Its normalized growth is 0.958.

Question: What about the normalized growth (locus YJL134W, strain LCB3, active compounds read low) of the same compound?
Answer: Its normalized growth is 1.01.

Question: What about the normalized growth (locus YJL154C, strain vps35, active compounds read low) of the same compound?
Answer: Its normalized growth is 0.974.

Question: What about the normalized growth (locus YJL164C, strain tpk1, active compounds read low) of the same compound?
Answer: Its normalized growth is 0.999.

Question: What about the normalized growth (locus YJL166W, strain qcr8, active compounds read low) of the same compound?
Answer: The normalized growth was 1.02.

Question: And the normalized growth (locus YJL168C, strain set2, active compounds read low)?
Answer: The normalized growth was 0.202 (active).

Question: And the normalized growth (locus YJL187C, strain SWE1 (second series), active compounds read low)?
Answer: Its normalized growth is 1.01.

Question: And the normalized growth (locus YJR043C, strain POL32, active compounds read low)?
Answer: The normalized growth was 1.02.

Question: What about the normalized growth (locus YJR066W, strain TOR1, active compounds read low) of the same compound?
Answer: The normalized growth was 0.984.
